Only some compounds are listed: those with a hit (about 2.5% of all), similar ones and a draw of the others.
HSF-1 act – HSF-1 activators, primary screen, NIH3T3-HGL cells, MG132 stress, luminescence, single point; NIH3T3-HGL HSF-1 luciferase reporter, 8 h; 100% = twice DMSO control signal; activation, % at 9 µM; hit rate 1.7% among 300,000; AID 504408, 2011;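 active = mean replicate activation of at least 50% with a set share of replicates each reaching 50%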;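 note: 0% = median of the neutral control wells and 100% = twice that signal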
aDG glyco up – activators of alpha-DG glycosylation, primary screen, uHTS, Pro5-aDG cells, AlphaScreen; AID 624168, 2012; hit rate 0.22% among 360,000; alpha-DG glycosylation AlphaScreen (IIH6); 0% Pro5, 100% B10-LARGE cell signal; activation, % at 10 µM;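 active = activation of at least 8% versus controls, or a plate z-score of at least 8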;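 note: Pro5 are CHO cells carrying HIG-tagged alpha-DG that lacks glycosylation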
GC-A act – GC-A stimulated cGMP production enhancers – HEK293 GC-A cells, cGMP TR-FRET, EC30 ANP, primary screen; hit rate 0.14% among 370,000; 0% at EC30 ANP, 100% saturating ANP; activation, % at 10 µM; AID 1671463, 2021; Atrial natriuretic peptide receptor 1 (Homo sapiens), P16066; in the data active = activation above about 40%
DYRK1A inh – rat Dyrk1A kinase inhibitors, primary screen, biochemical, single point, plate reader; inhibition, % at 12.5 µM; Dual specificity tyrosine-phosphorylation-regulated kinase 1A (Rattus norvegicus), Q63470; ADP-Glo luminescence, NFATc1 peptide; AID 504441, 2011; hit rate 0.43% among 310,000; in the data active = inhibition above about 50%;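 note: plate controls were vehicle with enzyme for no effect and no enzyme for full effect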
HSF1 inhib – HSF1 inhibitors in luciferase reporter cells, primary screen, cell-based, NIH3T3, luminescence | hit rate 0.77% among 300,000 | activity change, negative = inhibition, % at 7.5 µM (by protocol) | NIH3T3-HGL HSE-luciferase, MG132-induced, luminescence 8 h; active compounds read low | AID 2098, 2009;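 active = more than half of replicate wells show activity change below -50%, luminescence cut by over half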;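 note: luciferase reports HSF-1 transcriptional activity via heat shock element; 0% = median of DMSO wells and -100% = zero luminescence signal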
GC-B act – human GC-B receptor activators, primary screen, HEK293 GC-B cells, cGMP TR-FRET, EC30 CNP; activation, % at 10 µM; 0% at EC30 CNP, 100% saturating CNP; hit rate 0.11% among 370,000; Atrial natriuretic peptide receptor 2 (Homo sapiens), P20594; AID 1920062, 2024;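 active = activation at 10 µM reaching about 35% in either raw or pattern-adjusted values, limit read from the data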
Target sequence (P20594 whole entry, looked up): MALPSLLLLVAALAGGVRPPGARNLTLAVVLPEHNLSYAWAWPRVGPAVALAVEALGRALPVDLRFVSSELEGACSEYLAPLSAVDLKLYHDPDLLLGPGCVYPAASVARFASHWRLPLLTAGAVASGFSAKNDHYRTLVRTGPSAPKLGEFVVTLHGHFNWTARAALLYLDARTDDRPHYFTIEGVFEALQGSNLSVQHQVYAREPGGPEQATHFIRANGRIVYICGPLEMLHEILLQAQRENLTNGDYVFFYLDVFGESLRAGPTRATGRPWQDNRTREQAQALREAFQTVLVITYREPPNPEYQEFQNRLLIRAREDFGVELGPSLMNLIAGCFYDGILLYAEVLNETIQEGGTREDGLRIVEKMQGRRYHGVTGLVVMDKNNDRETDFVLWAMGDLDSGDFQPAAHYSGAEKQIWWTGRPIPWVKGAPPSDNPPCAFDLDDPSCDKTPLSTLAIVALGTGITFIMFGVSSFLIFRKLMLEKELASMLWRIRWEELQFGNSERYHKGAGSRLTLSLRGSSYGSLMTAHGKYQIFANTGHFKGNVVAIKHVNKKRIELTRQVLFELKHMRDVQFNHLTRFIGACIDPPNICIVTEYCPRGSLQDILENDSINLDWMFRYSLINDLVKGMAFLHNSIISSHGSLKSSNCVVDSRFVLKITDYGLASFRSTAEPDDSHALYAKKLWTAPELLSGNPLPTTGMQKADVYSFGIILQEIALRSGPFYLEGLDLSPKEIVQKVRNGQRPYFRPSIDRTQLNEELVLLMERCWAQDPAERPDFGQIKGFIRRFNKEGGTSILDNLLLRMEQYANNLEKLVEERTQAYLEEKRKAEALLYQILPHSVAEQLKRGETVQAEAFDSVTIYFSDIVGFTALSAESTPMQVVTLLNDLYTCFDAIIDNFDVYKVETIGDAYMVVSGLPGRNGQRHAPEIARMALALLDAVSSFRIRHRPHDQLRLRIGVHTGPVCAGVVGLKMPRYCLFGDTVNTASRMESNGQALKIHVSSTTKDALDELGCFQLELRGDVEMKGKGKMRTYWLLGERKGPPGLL
Active calls of the source: *; · = no result shown.

SMILES | HSF-1 act | aDG glyco up | GC-A act | DYRK1A inh | HSF1 inhib | GC-B act
Cn1cc(/C=N/Nc2ccccc2)c2ccccc21 | 14 | 0 | 2 | · | 5 | 0
CC(C)n1cc(/C=N/Nc2ccc(C(=O)O)cc2)c2ccccc21 | -84 | 0 | -3 | 10 | -82* | 1
Cc1ccc(O)c(NC(=O)c2onc(C)c2Cl)c1 | 155* | 0 | 4 | 2 | 98 | 0
CS(=O)(=O)c1ccc(Cl)c(NC(=O)c2cccc(N3C(=O)CCC3=O)c2)c1 | -11 | 0 | 0 | 0 | -3 | 1
CCOC(=O)c1[nH]c2ccc(Cl)cc2c1NC(=O)c1nonc1C | -2 | 0 | 0 | 2 | -3 | -3
COc1cccc(C2=N/C(=C\N(C)C)C(=O)O2)c1 | 15 | 0 | -5 | 18 | 0 | 1
CC1CCN(CCCCOc2cccc(C(C)C)c2)CC1 | -5 | 0 | -6 | 4 | -1 | 7
COCCn1c(C)cc(C(=O)COC(=O)c2cccc(O)c2)c1C | -81 | 0 | 1 | 5 | -79* | 0
CCC(CC)c1nc2cc(OC)c(OC)cc2c(=O)o1 | -13 | 0 | -1 | -2 | -8 | 1
O=C(CCN1CCOCC1)c1ccccc1 | -4 | 0 | · | -3 | -4 | ·
Cc1coc2cc3oc(=O)c(CCC(=O)NCCCN4CCCC4=O)c(C)c3cc12 | 1 | 0 | 4 | -1 | 2 | -3
CC(C)(C)NC(=O)C(c1ccncc1)N(Cc1ccc(F)cc1)C(=O)c1ccc(-c2ccccc2)[nH]1 (stereo unspecified) | 87* | 1 | -1 | 1 | 90 | -4
CC(=O)Nc1ccc(N/C=C/C(=O)C(C)(C)C)cc1 | 63* | 0 | -2 | 0 | 35 | 0
O=C(COc1ccc([N+](=O)[O-])cc1)Nc1cccnc1 | -3 | 0 | 1 | -7 | 0 | 0
COc1ccccc1-c1ccc(SCC(=O)Nc2cc(C)on2)nn1 | 60* | 0 | 6 | -4 | 39 | 0
COc1ccccc1OCCC(=O)OCCN1C(=O)c2ccccc2C1=O | -1 | 0 | 1 | -8 | 0 | 6
CC(=O)c1csc(-c2cccc(-c3nc4ccc(Cl)cn4c3NC3CCCCC3)c2)c1 | 11 | 0 | 51* | 8 | 12 | 56*
N=C1c2ccccc2CN1NC(=O)COc1ccc(Cl)cc1 | 7 | 0 | 2 | -2 | 4 | 0
CCCN1Cc2cccc(C(=O)N3CCN(c4ccc(OC)cc4)CC3)c2C1=O | -69 | 0 | 4 | -4 | -60* | -1
CC1(C)CC(=O)c2cnc(N3CCc4ccccc4C3)nc2C1 | 55* | 1 | 1 | · | 42 | -6
CCC[n+]1c(C)sc2c3c(ccc21)CCCC3 | · | 6.9* | · | · | · | ·
O=C(OCCN1CCN(c2ncc(C(F)(F)F)cc2Cl)CC1)c1ccc(Cl)cc1 | -84 | 0 | 1 | 5 | -80* | -2
COCCN(CCOC)C(=S)Nc1cc(S(=O)(=O)N(C)C)ccc1C | 3 | 0 | -1 | 0 | -6 | -4
O=C(Cn1cnc2c(nnn2Cc2ccccc2F)c1=O)OCc1ccccc1 | -2 | 0 | 19 | -1 | 5 | 15
CC(=O)OCC(=O)[C@@]1(O)[C@H](C)C[C@H]2[C@@H]3CCC4=CC(=O)C=C[C@]4(C)[C@@]3(F)[C@@H](O)C[C@@]21C | -50 | 0 | -3 | 7 | -42 | 1
COc1ccc2c(COC(=O)CCS(=O)(=O)c3ccc(C)cc3)cc(=O)oc2c1 | -79 | -1 | -6 | -1 | -73* | -4
CN1CCCC(n2nc(Cc3ccc(Cl)cc3)c3ccccc3c2=O)CC1 (stereo unspecified) | 16 | 1 | -15 | 8 | 3 | 118*
Cc1cccc(-c2noc(-c3ccccc3C(=O)NCc3ccco3)n2)c1 | 64* | 0 | -1 | · | 29 | 2

From PubChem BioAssay
